This passage reports growth inhibition results from PubChem BioAssay (NCI).

The nature of experiment [1]: NCI Yeast Anticancer Drug Screen. Data for the rad50 strain (AID 155).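 Note: 0% = growth of vehicle-only cultures of the same strain.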 The note with it: S. cerevisiae rad50 strain growth inhibition; at 50.0 µM; hits give high values. Put shortly: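 Compounds were tested on a yeast strain with an engineered DNA damage repair alteration; the reported value is growth inhibition normalised to vehicle treatment.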
The nature of experiment [2]: NCI Yeast Anticancer Drug Screen. Data for the mec2-1 strain (AID 157). The note with it: S. cerevisiae mec2-1 strain, at 50.0 µM, hits give high values. Put shortly: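 Growth inhibition is read against vehicle-treated controls after compound exposure of the mec2-1 yeast strain, which is defective in DNA damage repair or cell cycle control.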
Experiment [3] in a line: NCI Yeast Anticancer Drug Screen. Data for the sgs1 mgt1 strain (AID 161).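 Note: 0% = growth of cultures given vehicle only.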 The note with it: S. cerevisiae sgs1 mgt1 strain, at 50.0 µM, hits give high values. A digest of the protocol:
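Growth of a repair-deficient yeast mutant was monitored after compound treatment and expressed as inhibition relative to vehicle-treated cultures.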

A short description of experiment [4]: NCI Yeast Anticancer Drug Screen. Data for the cln2 rad14 strain (AID 165).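 Note: 0% = growth equal to vehicle treated cultures.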 Particulars: S. cerevisiae cln2 rad14 strain, at 50.0 µM, hits give high values. A digest of the protocol: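 Growth inhibition, relative to vehicle-treated controls, is the read-out. The test organism is a yeast strain with defined genetic alterations, cln2 rad14.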
Experiment [5] can be described thus: NCI Yeast Anticancer Drug Screen. Data for the bub3 strain (AID 167). The note with it: S. cerevisiae bub3 mutant strain, at 50.0 µM, hits give high values. Put shortly: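 Growth of a checkpoint-deficient yeast mutant is measured after compound exposure. Values represent inhibition relative to vehicle.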
The nature of experiment [6]: NCI Yeast Anticancer Drug Screen. Data for the mlh1 rad18 strain (AID 175). Particulars: S. cerevisiae mlh1 rad18 strain growth inhibition; at 50.0 µM; hits give high values. A digest of the protocol:
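Cells of a genetically altered yeast strain, deficient in DNA damage repair, were treated with compound. Their growth was then compared with that of vehicle-treated cultures to give inhibition.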

The structures appear in SMILES notation. About 79,000 compounds went through this panel and 15% of them were active in at least one assay; those are over-represented in the sample as a whole. A number with no mark means an inactive call. Calls of active or inactive are those of the source. Cut-off read from the data, not from the text of the source: active = growth inhibition above about 70%; inactive = the rest.

As for `C/C(=N\NC(=O)c1ccncc1)c1ccccc1Cl`, the growth inhibition in experiment [1] is -23.3%; in experiment [2], -23.9%; in experiment [3], -16.1%; in experiment [4], -13.3%; in experiment [5] it was -75.8%; in experiment [6] it was -17.4%.
`COC(=O)C(=O)C(C(=O)C=C(C)C)c1nc2n(c1O)C(=N)N=N2` (stereo unspecified): the growth inhibition was 13.2% in experiment [1]; 20.9% in experiment [2]; 14.3% in experiment [3]; -1.75% in experiment [4]; 13.1% in experiment [5]; 17.4% in experiment [6].
Consider `CCCCCCCCCCCCCCCC1=NN(c2ccc([N+](=O)[O-])cc2)C(=O)C1`, for which the growth inhibition is 14.9% in experiment [1]; -3.8% in experiment [2]; -25.8% in experiment [3]; -8.4% in experiment [4]; 1.3% in experiment [5]; 0.75% in experiment [6].
Turning to `CCOc1c(Cc2ccccc2)c(=O)n2c3ccccc3n(CC)c2c1C#N`, the growth inhibition in experiment [1] is -4.75%; in experiment [2] it was -6.05%; in experiment [3], 0.25%; in experiment [4], -11.8%; in experiment [5], -29.9%; in experiment [6], -10.8%.
On to `NC(=S)c1ccncc1`, for which the growth inhibition in experiment [1] is 6.5%; in experiment [2], 8.15%; in experiment [3], 13%; in experiment [4], 12.7%; in experiment [5], 5%; in experiment [6], -27.4%.
On to `Cc1ccc(Br)cc1C(=O)O`, for which the growth inhibition in experiment [1] was 20.8%; in experiment [2], 2.25%; in experiment [3], 15.2%; in experiment [4], 13.8%; in experiment [5], -6.1%; in experiment [6] it was 15.4%.
For the molecule `CN(C)CCNC(=O)c1ccc2nc3c(nc2c1)C(=O)c1ccccc1-3`, the growth inhibition in experiment [1] is -9.4%; in experiment [2] it was -2.85%; in experiment [3] it was 31.3%; in experiment [4], 36.8%; in experiment [5] it was 3.6%; in experiment [6], 15.9%.
As for `CCOC1CCC(C(=O)CC)C(C#N)(C#N)C1(C#N)C#N` (stereo unspecified), the growth inhibition in experiment [1] is 22.6%; in experiment [2] it was 13.7%; in experiment [3] it was 4.75%; in experiment [4], 12.8%; in experiment [5] it was 11.8%; in experiment [6], 7.8%.
For `Cc1ccc(/C=C/C(=N/NC(=O)c2ccccc2)C(C)CN(C)C)cc1` (stereo unspecified), the growth inhibition was 6.6% in experiment [1]; 5.65% in experiment [2]; 6.45% in experiment [3]; -11.2% in experiment [4]; 0.25% in experiment [5]; 12.9% in experiment [6].
As for `COc1ccc(CC(=O)NC(N)=O)cc1`, the growth inhibition in experiment [1] is -6.35%; in experiment [2], 2.7%; in experiment [3] it was -12.3%; in experiment [4] it was -9.4%; in experiment [5], -6.1%; in experiment [6] it was 5.15%.
Regarding `Cc1cn(C2CC(N(C)O)C(CO)O2)c(=O)[nH]c1=O` (stereo unspecified), the growth inhibition in experiment [1] is -16.8%; in experiment [2], -27%; in experiment [3], -8.15%; in experiment [4] it was -34.7%; in experiment [5] it was -12.3%; in experiment [6], -58.9%.
`CCOc1ccccc1C(=O)OCCCc1ccccc1`: the growth inhibition in experiment [1] is -1%; in experiment [2] it was 9.15%; in experiment [3] it was 7.1%; in experiment [4], -2.25%; in experiment [5], 25.2%; in experiment [6], 15.4%.
Take `N#Cc1ccccc1N=Nc1nc(N)c(C(N)=O)[nH]1`: the growth inhibition was 22.2% in experiment [1]; 13.7% in experiment [2]; 11.2% in experiment [3]; -5.05% in experiment [4]; 4.7% in experiment [5]; 10.2% in experiment [6].
On to `N#CN1CCC2CC(=O)CCC2C1` (stereo unspecified), for which the growth inhibition in experiment [1] was 6.2%; in experiment [2], 2.95%; in experiment [3] it was -6.5%; in experiment [4], 5.75%; in experiment [5] it was 0.75%; in experiment [6] it was -10.6%.
With `O=C1CC(Cc2n[nH]c3c2CCC3)CC(=O)N1`, the growth inhibition is -8.25% in experiment [1]; 2.65% in experiment [2]; -10.2% in experiment [3]; -16.4% in experiment [4]; -10% in experiment [5]; -13.2% in experiment [6].
For the molecule `C=CC(O)C1OC2OC(C)(C)OC2C2OC(C)(C)OC12` (stereo unspecified), the growth inhibition in experiment [1] is -2.75%; in experiment [2], 13.2%; in experiment [3] it was 2.7%; in experiment [4] it was -32.8%; in experiment [5], 21.4%; in experiment [6], 5.45%.
`O=C(CC(O)(CCc1ccccc1)c1ccccc1)N1CCC(O)(c2ccccc2)CC1` (stereo unspecified): the growth inhibition in experiment [1] is 97.2% (active); in experiment [2], 98.5% (active); in experiment [3] it was 98.2% (active); in experiment [4] it was 97.6% (active); in experiment [5], 97.8% (active); in experiment [6], 98.2% (active).
`Cc1c(CN2CCOCC2)c(CN2CCOCC2)c(C)n1-c1ccc(Cl)cn1`: the growth inhibition in experiment [1] is -31.1%; in experiment [2], 7.9%; in experiment [3], -23.1%; in experiment [4] it was -6.85%; in experiment [5] it was -15.7%; in experiment [6], 7.55%.
For `COC1(OC)C2(Cl)C3=CCCC=C3C1(Cl)C(Cl)=C2Cl`, the growth inhibition was 27.5% in experiment [1]; 9.45% in experiment [2]; 11.7% in experiment [3]; 29.8% in experiment [4]; 15.6% in experiment [5]; -6.65% in experiment [6].
On to `O=[N+]([O-])c1ccc(N=NNc2ccc(N=Nc3ccccc3)cc2)cc1`, for which the growth inhibition in experiment [1] was 12.1%; in experiment [2], -18.8%; in experiment [3], -1%; in experiment [4], 6.7%; in experiment [5], 0.1%; in experiment [6], 4.6%.
`C=C1C(=O)OC2(C)CCC1CC1OC1(C)CCC=C(C)CCC2O` (stereo unspecified): the growth inhibition was 3.7% in experiment [1]; -39.1% in experiment [2]; 17.4% in experiment [3]; 8% in experiment [4]; -17.7% in experiment [5]; -39.5% in experiment [6].
